The values that follow come from ChEMBL document CHEMBL1961873, “Compounds: GSK PKIS; Assays: Nanosyn kinase panel” (2012).
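Also: values are mean percent inhibition of IGF1R kinase activity, from the GSK published kinase inhibitor set (PKIS) screening panel.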

Sequence of Insulin-like growth factor 1 receptor (Homo sapiens) (P08069 31-736 limits assumed): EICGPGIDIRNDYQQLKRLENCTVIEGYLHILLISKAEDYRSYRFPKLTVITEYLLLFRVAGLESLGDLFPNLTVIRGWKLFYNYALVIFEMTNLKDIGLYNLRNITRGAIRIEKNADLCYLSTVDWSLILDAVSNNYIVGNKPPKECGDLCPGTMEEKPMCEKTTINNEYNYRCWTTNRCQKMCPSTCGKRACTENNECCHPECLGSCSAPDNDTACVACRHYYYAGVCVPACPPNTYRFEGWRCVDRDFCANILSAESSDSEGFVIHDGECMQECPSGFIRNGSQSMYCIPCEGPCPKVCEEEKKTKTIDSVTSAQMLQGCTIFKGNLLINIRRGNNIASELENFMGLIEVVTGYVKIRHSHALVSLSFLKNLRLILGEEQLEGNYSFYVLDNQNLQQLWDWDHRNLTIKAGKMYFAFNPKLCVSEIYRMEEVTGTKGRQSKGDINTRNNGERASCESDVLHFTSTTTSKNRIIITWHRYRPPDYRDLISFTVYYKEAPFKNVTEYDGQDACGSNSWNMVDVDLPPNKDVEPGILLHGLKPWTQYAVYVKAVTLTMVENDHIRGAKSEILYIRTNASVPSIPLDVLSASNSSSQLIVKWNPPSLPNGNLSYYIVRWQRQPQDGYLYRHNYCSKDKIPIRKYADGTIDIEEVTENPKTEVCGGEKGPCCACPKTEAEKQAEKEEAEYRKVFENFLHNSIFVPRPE
Sequence of Insulin-like growth factor 1 receptor (Homo sapiens) (P08069 741-1367 limits assumed): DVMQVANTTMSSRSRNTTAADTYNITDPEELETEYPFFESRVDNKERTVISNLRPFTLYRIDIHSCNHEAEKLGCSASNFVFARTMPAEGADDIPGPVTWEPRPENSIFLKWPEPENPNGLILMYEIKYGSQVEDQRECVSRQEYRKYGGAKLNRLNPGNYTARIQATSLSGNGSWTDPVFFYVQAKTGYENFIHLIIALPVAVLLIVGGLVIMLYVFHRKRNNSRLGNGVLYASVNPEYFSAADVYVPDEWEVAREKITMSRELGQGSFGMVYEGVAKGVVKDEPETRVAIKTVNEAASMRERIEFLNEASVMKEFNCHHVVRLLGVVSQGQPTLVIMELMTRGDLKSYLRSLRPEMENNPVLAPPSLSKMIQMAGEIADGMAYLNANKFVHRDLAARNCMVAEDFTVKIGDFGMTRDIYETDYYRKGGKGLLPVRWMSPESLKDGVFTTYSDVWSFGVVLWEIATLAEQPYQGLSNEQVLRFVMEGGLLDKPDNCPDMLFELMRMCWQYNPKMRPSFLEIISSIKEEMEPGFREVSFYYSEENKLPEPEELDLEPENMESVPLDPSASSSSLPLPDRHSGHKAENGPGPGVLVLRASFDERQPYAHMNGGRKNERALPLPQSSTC

This test concerns the target Insulin-like growth factor 1 receptor (Homo sapiens) (UniProt P08069). The conditions noted are these: at 0.1 µM.
Turning to `COc1cc2ncn(-c3cc(OCc4cccs4)c(C(N)=O)s3)c2cc1OC`, the inhibition is -8.52%. Take `COc1cc(C)c(N(C)C(=O)CN(C)C)cc1Nc1nc(Nc2cccc(F)c2C(N)=O)c2cc[nH]c2n1`: the inhibition was 31.2%. Under `CN(C)CCCNc1nccc(-c2c(-c3ccc(F)cc3)nn3cc(C(F)(F)F)ccc23)n1` stands -7.12%.

Take `COc1cccc(/C=N/Nc2ncnc3c2cnn3-c2cccc(OC)c2)c1`: the inhibition was 2.01%. On to `CCC(=O)Nc1ccc(C)c(-c2ccc(C(=O)NCC3CC3)cc2)c1`, for which the inhibition is 3.84%. Take `CCS(=O)(=O)c1ccc(OC)c(Nc2ncc(-c3cccc(-c4ccccc4F)c3)o2)c1`: the inhibition was 2.3%. Take `C#Cc1cccc(Nc2ncnc3ccc(OCCCCNCCS(C)(=O)=O)cc23)c1`: the inhibition is -0.58%. As to `COc1cc2ncn(-c3cc(OCCc4ccccc4)c(C(N)=O)s3)c2cc1OC`, the inhibition came out at 1.99%. For the molecule `Cc1ccc(C(=O)NC2CCC2)cc1-c1ccc(C(=O)NCC2CC2)cc1`, the inhibition stood at 2.06%. Turning to `COc1ccc2cc(-c3c(-c4ccncc4)nc(-c4ccc([S+](C)[O-])cc4C)n3C)ccc2c1` (centres undefined), the inhibition is 0.87%. Consider `COc1cc(N2CCN(C(C)C)CC2)ccc1Nc1nc(Nc2ccc(F)cc2C(=O)NC[C@@H](O)CO)c2cc[nH]c2n1`, for which the inhibition came to 80.6%.

Turning to `Fc1ccc(-c2nc3n(c2-c2ccncc2)CCS3)cc1`, the inhibition is -2.12%. Take `CN1CCN(CCCNc2nc3ccc(Oc4ccc(NC(=O)Nc5cc(C(F)(F)F)ccc5F)cc4)cc3[nH]2)CC1`: the inhibition is -9.82%. As for `Fc1ccc(-c2c(-c3ccncc3)nc3n2CCS3)cc1`, the inhibition was -4.27%.

Regarding `NCc1ccc(-n2c(-c3nonc3N)nc3cnccc32)cc1`, the inhibition was 5.71%. For the molecule `CCS(=O)(=O)c1ccc(OC)c(Nc2ncc(-c3ccccc3Cl)o2)c1`, the inhibition was 1.62%. Regarding `Fc1ccc(-c2ncn(C3CCNCC3)c2-c2ccnc(Oc3ccc(Oc4ccccc4)cc3)n2)cc1`, the inhibition is 5.31%. As for `C[C@@H](Oc1cc(-n2cnc3ccc(OC4CCN(C)CC4)cc32)sc1C(N)=O)c1ccccc1Cl`, the inhibition is -9.14%.

For `c1ccc(-c2n[nH]cc2-c2ccnc(-c3ccc(OCCN4CCOCC4)cc3)c2)nc1`, the inhibition is -2.45%.

Take `c1ccc(Oc2ccc(Nc3ncc(-c4ccccc4)o3)cc2)cc1`: the inhibition was determined as 1.77%.

For `C[C@@H](Oc1cc(-n2cnc3ccc(OCC4CCN(C)CC4)cc32)sc1C(N)=O)c1ccccc1Cl`, the inhibition worked out at 6.33%. In the case of `CCN(CC)Cc1ccc(Nc2nccc(-c3cnn4ncccc34)n2)cc1` it was 3.11%; in that of `Cc1nnc(-c2ccc(C)c(-c3ccc(C(=O)NCc4ccc(Cl)cc4)cc3)c2)o1`, -3.42%; in that of `O=C(Nc1n[nH]c2cc(-c3ccccc3)ccc12)C1CC1`, 10.5%. On to `COc1cc(Nc2ncc3c(C)nc(-c4cccc(Oc5ccccc5)c4)n3n2)cc(OC)c1OC`, for which the inhibition is 3.82%. In the case of `Clc1ccc(CNc2nccc(-c3cnn4ncccc34)n2)cc1`, the inhibition was 2.48%. As to `CN(C)c1ccc2c(c1)/C(=C/Nc1ccc(S(N)(=O)=O)cc1)C(=O)N2`, the inhibition turned out to be 9.21%. As for `CNC(=O)c1cncc(/C=C/c2c(C)cccc2C)c1`, the inhibition was -3.76%.

Regarding `COc1cc(Nc2ncc3c(C)nc(-c4cccc(C(F)(F)F)c4)n3n2)cc(OC)c1OC`, the inhibition turned out to be 2.62%.

For orientation: inhibition means the relative decrease from the control value, in per cent.
